SUMO Mot1 rescue = blocks SUMOylation pathway, rescuing yeast Mot1-301 growth | S. cerevisiae Mot1-301 growth rescue, ATP luminescence, 38.5C; percent above DMSO median, 100 means doubled | growth rescue, % at 18.8 µM | 320,000 compounds, 1% hits | AID 2716;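 active = every valid replicate shows activation above 250% relative to neutral control wells; inactive = the rest, any valid replicate at or below 250%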;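 also: OY570 slx delta 5 strain wells were the positive control but not used for scaling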
Efflux pump mplx = antifungal efflux pump inhibition, Nile Red retention; S. cerevisiae Candida pump triplex; 330,000 compounds, 0.44% hits; inhibition, % at 10 µM; AID 485275;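 active = plate passing quality check with inhibition over a set limit, or well fluorescence over plate mean plus 4 SD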;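 also: Nile Red retained in pooled yeast measured as flow cytometry median fluorescence; 0% = buffer negative control and 100% = Enniatin B positive control; higher means more Nile Red kept so more efflux inhibition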
sPLA2-III inh = Inhibits HGIII-sPLA2 liposome hydrolysis, primary screen | AID 743126 | QFRET BODIPY PC-A2 liposome hydrolysis, fluorescence | 370,000 compounds, 0.56% hits | inhibition, % at 12.2 µM | Q9NZ20;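 active = inhibition above mean plus 3 SD of compounds lying within the high and low control bounds, cut at about 19% in these data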;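 also: 0% = median of test compound wells and 100% = no enzyme DMSO wells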
Target sequence (Q9NZ20 whole entry, looked up): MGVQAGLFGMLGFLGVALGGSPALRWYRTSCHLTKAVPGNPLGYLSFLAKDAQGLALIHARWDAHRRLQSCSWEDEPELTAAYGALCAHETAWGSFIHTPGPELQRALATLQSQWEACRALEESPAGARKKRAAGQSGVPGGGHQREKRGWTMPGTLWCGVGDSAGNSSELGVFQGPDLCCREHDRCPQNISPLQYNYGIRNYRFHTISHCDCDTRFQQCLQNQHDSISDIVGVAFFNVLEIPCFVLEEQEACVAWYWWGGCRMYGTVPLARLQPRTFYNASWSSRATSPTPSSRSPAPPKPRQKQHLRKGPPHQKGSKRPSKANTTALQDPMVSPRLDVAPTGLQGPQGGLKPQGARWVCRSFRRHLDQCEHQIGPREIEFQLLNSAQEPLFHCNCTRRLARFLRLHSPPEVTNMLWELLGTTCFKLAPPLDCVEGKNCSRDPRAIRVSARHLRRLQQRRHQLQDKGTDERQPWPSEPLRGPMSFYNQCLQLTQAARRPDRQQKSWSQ
SKN-1 inh = C. elegans SKN-1 inhibition. 360,000 compounds, 0.49% hits. AID 624304. C. elegans VP596 Pgst-4::GFP/RFP ratio, acrylamide-induced, 24 h. inhibition, % at 21.8 µM;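 active = interference check ratio from 0.5 to 1.5 plus GFP to RFP signal ratio inhibition reaching or exceeding a fixed threshold, cut at about 30% in these data, passing the limit was not always enough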
Numbers without * were called inactive; i = inactive; x = no result given; ! = a repeat was not active. Sampled rows, rich in hits. Any-hit rate of the full collection: about 2.2%.

SMILES	SUMO Mot1 rescue	Efflux pump mplx	sPLA2-III inh	SKN-1 inh
CN(C)c1ncnc2c1nnn2C1OC(CO)C(O)C1O (centres undefined)	x	x	6.6	17.4
Cc1ccccc1/C=C/c1cc[n+](C)cc1	-9.8	-0.1	13.4	16.1
Cc1cc2cc(CNC(=S)NCc3ccccc3)ccc2n1C	-1.0	0.0	4.2	36.0*
CCOc1ccc(N=Cc2ccc(N(C)C)cc2)c(O)c1	x	x	x	50.6*
O=C(Nc1ccccc1)OCc1cnc(Cl)s1	-23.7	0.1	2.5	2.7
CCn1c(SCC(=O)Nc2ccc(NC(=O)c3cccs3)cc2)nnc1-c1cccnc1	-13.8	0.1	-0.8	35.1*
Cc1c(C)c2c(OCC(=O)N3CCC(C(N)=O)CC3)cc3c(c2oc1=O)CCC(C)(C)O3	610.1*	0.4	7.0	-6.1
C#CCNC(=O)C[C@@H]1C(=O)N2CCCC3=C2[C@@]1(C(=O)OCC)CCC3	x	x	7.2	x
COC(=O)Cc1cc(C)cc2c(=O)cc(-c3ccoc3)oc12	7.9	-0.1	2.2	-11.9
CCOC(=O)N1CCN(CC(=O)N2CCC(C(N)=O)CC2)CC1	-15.0	-0.1	3.3	-5.8
O=C(O)c1ccc2ccc3ccccc3c2c1	15.6	0.0	-5.5	41.2*
c1ccc(-c2sc3ccccc3c2-c2ccc(OCCN3CCCC3)cc2)cc1	297.6*	-0.3	2.6	4.2
CCCCN(C)CCCNC(=O)c1cn(CC)c2ccc(S(=O)(=O)N3CCc4ccccc4C3)cc2c1=O	-0.9	0.0	-13.4	0.3
COc1ccc(-c2cc(C(F)(F)F)nc(S(C)(=O)=O)n2)cc1	589.5*	0.0	-2.0	-18.6
COc1ccc(S(=O)(=O)NCC(=O)N2CCN(c3ccccn3)CC2)c(OC)c1	x	x	-0.3	x
N/C(=N\OC(=O)Cc1cccs1)c1ccccc1	18.0	0.0	-3.6	12.1
Cc1nn(C)c(C)c1S(=O)(=O)N1CCCC(C(=O)NCCc2ccc(Cl)cc2)C1 (centres undefined)	-20.8	0.3	-5.0	15.3
Clc1ccc2nc(N3CCCCC3)sc2c1	9.9	0.1	-0.4	57.3*
COc1ccc(Cn2cc(CN3CCc4onc(-c5ccc(Br)cc5)c4C3=O)nn2)cc1	x	x	-14.0	8.0
COc1cccc(-c2nc3ccc([N+](=O)[O-])cc3o2)c1	-0.1	-0.1	-2.3	0.3
c1ccc(CSc2nccc(-c3ccco3)n2)cc1	-1.2	-0.1	3.7	43.4*
Clc1ncc(CSc2ccccc2)s1	-15.5	-0.1	4.2	39.1*
O=C(Nc1ccc(Cl)cn1)c1ccccc1F	x	-0.2	-4.5	59.0*
CN1C(=O)c2cc(NS(C)(=O)=O)ccc2OC[C@H]2O[C@@H](CC(=O)NCc3ccc(-c4ccccc4)cc3)CC[C@@H]21	x	x	-25.1	x
Cn1cc([C@@H]2C[C@H]3CN(Cc4cccc(Cl)c4)C(=O)[C@]34CCCN24)c2ccccc21	i	0.5	5.4	35.2*
SMILES	SUMO Mot1 rescue	Efflux pump mplx	sPLA2-III inh	SKN-1 inh
COc1ccc(CCN(Cc2cc3cccc(C)c3n3nnnc23)C(=O)c2ccncc2)cc1OC	72.1	0.2	x	x
CCCn1c(C)c(CC(=O)Nc2ccc(N(C)c3ccccn3)cc2)c2ccccc21	x	x	4.3	x
COC(=O)c1ccc(C(=O)N=c2sccn2C)cc1	2.8	-0.3	1.0	18.1
Brc1ccc(-c2nnc(-c3ccco3)o2)cc1	5.1	0.0	-2.6	80.5*
Cc1ccccc1Oc1cc(-n2ncc(Cl)c(Cl)c2=O)ncn1	-36.0	0.0	20.9*	0.3
Cc1cccc(N/C=C/C(=O)c2ccc(Cl)cc2)c1	8.9	0.0	-18.0	26.9
O=C(O)c1ccccc1SCc1nc2ccccn2c1Br	9.2	-0.3	2.6	-4.3
O=C(Nc1ccc(Cl)c(Cl)c1)O/N=C/c1ccncc1	517.4*	0.3	17.3	-5.8
Cc1ccccc1-c1nc(CN2CCC(C(=O)NCCCN3CC(C)CC(C)C3)CC2)c(C)o1 (centres undefined)	558.6*	0.1	-7.8	14.6
Cc1nc2ccccc2nc1OCc1ccccc1	-3.0	-0.1	-2.5	46.6*
CCOc1ccc(NC(=S)Nc2ccc3nsnc3c2)cc1	30.9	0.3	-2.5	1.4
Clc1ccc(-c2nnc(-c3ccccc3)o2)cn1	0.5	0.2	1.0	41.7*
O=C(Cn1cnc2ccccc2c1=O)N1CCc2ccccc2C1	497.7*	-0.1	-3.5	6.7
CN(C)c1ccc(S(=O)(=O)NCC(=O)N2CCN(c3ccccc3)CC2)cc1[N+](=O)[O-]	-22.9	0.2	1.0	4.5
CC(C)CC[n+]1ccn(-c2nc3ccccc3nc2[N-]S(=O)(=O)c2ccccc2)c1	-2.4	0.1	-1.0	12.1
CC(C)NC(=O)CN(C)S(=O)(=O)c1ccc(F)cc1	-13.8	0.0	1.2	35.5*
CCOC(=O)C(=NCCCN(C)C)NNc1ccc(Br)cc1	180.6	0.0	-0.9	-10.8
C[C@@H](C(=O)NCCCCCC(=O)O)n1nnc2ccccc2c1=O	10.9	0.1	-0.5	-7.5
CN(CCC#N)C(=O)CC1(Cc2ccccc2)CCOC(C)(C)C1 (centres undefined)	32.4	-0.1	-4.0	1.2
Cn1c(CCNC(=O)c2ccccc2F)nnc1SCC(=O)Nc1nncs1	112.3	0.1	-0.3	-2.5
O=S1(=O)CCOCCCN1Cc1cccc(C(F)(F)F)c1	-14.9	-0.3	9.1	-1.1
COCCCNC(=O)C[C@H]1C[C@@]2(C(=O)OC)C(=C[C@H](C(C)(C)C)O[C@@H]2C)N(CCC2=CCCCC2)C1=O	x	x	-5.0	x
S=C(NCC1CCCO1)Nc1ccc(Cl)cc1 (centres undefined)	-11.5	0.2	-0.4	3.6
O=C(CN1C(=O)NC(c2ccccc2)(c2ccccc2)C1=O)NCCc1ccc(F)cc1	-10.7	-0.6	-9.8	9.2
COc1nc(-c2ccccc2)nnc1-c1ccccc1	x	x	1.7	51.7*
SMILES	SUMO Mot1 rescue	Efflux pump mplx	sPLA2-III inh	SKN-1 inh
CC(=O)c1ccc(N2CCN(C3CCC(C(C)(C)C)CC3)CC2)cc1 (centres undefined)	256.2*	0.0	1.6	-3.3
O=C(C1CCN(S(=O)(=O)Cc2ccccc2)CC1)N1CCN(c2ncccn2)CC1	8.8	0.1	4.4	11.1
c1ccc(CSc2n[nH]c(-c3ccco3)n2)cc1	-5.2	0.0	-1.5	-30.8
CCCCN1C(=O)C(=O)NC[C@@H]1CC1CCCCC1	x	x	3.9	9.7
NC(=O)C1CCN(c2oc(-c3ccccc3F)nc2S(=O)(=O)c2ccc(Cl)cc2)CC1	-2.9	0.0	9.5	37.7*
C[C@]12Cc3ccccc3C1CC1=N[C@@H](c3ccccn3)O[C@@]13C[C@@H]2C(=O)N3C1CCN(Cc2ccccc2)CC1 (some centres undefined)	x	x	-1.2	x
CC1(C(=O)Nc2cnc3ccccc3c2)CCN1C(=O)c1ccccc1CCc1ccccc1 (centres undefined)	x	x	-7.3	39.1*
CCNS(=O)(=O)c1ccc(OC)c(C(=O)NC2CCCCC2)c1	322.7*	0.1	x	12.5
CN(C)S(=O)(=O)c1ccc(N2CCCC2)c(C(=O)Nc2ccc(C(N)=O)cc2)c1	261.0*	-0.1	-1.9	-3.1
C/C(=N\Nc1ccc(F)cc1F)c1ccc(N2CCOCC2)cc1	279.3*	-0.2	11.1	6.0
O=C(O)c1ccc(-c2noc(-c3cccc(C(F)(F)F)c3)n2)cc1	6.3	-0.1	11.2	5.2
O=C(N/N=C\c1ccncc1)c1ccc(Br)s1	-23.6	0.0	2.0	41.2*

Source: PubChem
